Molecules are shown by their SMILES. Out of some 330,000 compounds screened, about 1,900 (0.58%) were called active. Another 4% or so got no clear call; they are omitted. Cut-off read from the data, not from the text of the source: inconclusive = inhibition above about 70% without an active follow-up result; inactive = below that. Only a sample is shown. Results with a measured potency or affinity are listed apart.

This experiment can be described thus: M. tuberculosis growth inhibition, HTS (AID 449762).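 Note: bacterial growth assessed after seven days of incubation.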 The following applies: M. tuberculosis H37Rv growth inhibition, 7H9 media; at 25 µM; active compounds read high.
Consider `CC1Sc2ccc(S(=O)(=O)CCC(=O)Nc3ccccc3Cl)cc2NC1=O` (configuration not stated), for which the inhibition (as a rule, the change of the read-out against control, counted positive when it falls) is 0.85% (inactive).
`CCOC(=O)C1CCN(CC(O)COc2ccc(C(C)=O)cc2)CC1` (configuration not stated): the inhibition was -0.99% (inactive).
As for `CCOC(=O)C1CCN(CC(O)COc2ccc(C(=O)CC)cc2)CC1` (configuration not stated), the figure is -15.2% (inactive).
In the case of `COC(=O)c1ccc(CNC(=O)COC(=O)c2cccs2)cc1`, the inhibition was 12.5% (inactive).
In the case of `COc1ccc(/C=C2\N=C(C)N(c3ccc4ccccc4c3)C2=O)cc1OC`, the inhibition is 4.18% (inactive).
Turning to `COc1cc(-c2nnc(NC(=O)c3ccc(S(=O)(=O)N4CCOCC4)cc3)o2)cc(OC)c1OC`, the inhibition is 5.07% (inactive).
Next, `COc1ccccc1-c1nnc(NC(=O)c2ccc(S(=O)(=O)N3CCOCC3)cc2)o1`: 43.3% (inactive); `CCCN(CC(=O)Nc1ccccc1OC)C(=O)c1ccccn1`: 0.49% (inactive); `C=CCN1C(=O)c2ccc(C(=O)N(C)CC(=O)Nc3cccc(F)c3)cc2C1=O`: 0% (inactive).
Next, `CCOC(=O)c1c(C)[nH]c(C(=O)OCC(=O)NCc2ccc(OC)c(OC)c2)c1C`: 3.95% (inactive).
Next, `COc1ccc(C)cc1Nc1n[n+](-c2ccccc2)c(-c2cccc(Cl)c2Cl)s1`: 60% (inactive); `COc1ccc(C)cc1Nc1n[n+](-c2ccccc2)c(-c2cc(OC)c(OC)cc2Br)s1`: 62.1% (inactive); `COC(=O)C1=C(C(=O)OC)[C@@H]2N(C)c3ccc(OC)cc3[C@@]23C[C@@H](C(=O)OC)N(C(=O)CC(C)C)C3=N1`: -3.14% (inactive).
Take `O=C(C1=C(O)C(=O)N(Cc2ccco2)C1c1ccccc1F)c1cccs1` (configuration not stated): the inhibition was 12.7% (inactive).
For the compound `Cc1cc(C)n(-c2ccc(F)cc2CN2CCN(C3CCCC3)C(CCO)C2)n1` (configuration not stated), the inhibition was 8.29% (inactive).
As for `C=C(C)C1CC=C(CN2CCC(O)CC2)CC1` (configuration not stated), the figure is -0.8% (inactive).
Regarding `C=C(C)C1CC=C(CN2CC(C)OC(C)C2)CC1` (configuration not stated), the inhibition was -4.9% (inactive).
In the case of `CCOC(=O)c1c(/N=C/N(C)C)sc(/C=N/Nc2ccccc2)c1-c1ccc(Cl)cc1`, the inhibition was 69% (inactive).
Next, `CCOC(=O)c1c(/N=C/N(C)C)sc(/C=N/Nc2ccccc2)c1-c1ccccc1`: 4.1% (inactive).
As for `CN(CC(=O)NCc1ccccc1)S(=O)(=O)c1cnc[nH]1`, the figure is 2.4% (inactive); as for `Cc1cc(C)cc(OCC(=O)OCC(=O)NC2CCCCCC2)c1`, 2.47% (inactive); as for `Cc1ccc(-n2ncc3c(SCC(=O)Nc4cc(C)on4)ncnc32)c(C)c1`, -4.04% (inactive).
Consider `CSc1ncnc2c1cnn2-c1ccc(C)cc1C`, for which the inhibition is 6.4% (inactive).
Next, `O=C(NCc1cccnc1)C1CCCN(S(=O)(=O)c2ccc(Cl)cc2)C1` (configuration not stated): -6.29% (inactive).
In the case of `O=[N+]([O-])c1cc(-c2nnc(N3CCOCC3)c3ccccc23)ccc1N1CCOCC1`, the inhibition was 0.47% (inactive).
Next, `Cc1ccnc(NC(=O)CCCc2c[nH]c3ccccc23)c1`: -0.54% (inactive); `Cc1ccc(NC(=O)CCc2c[nH]c3ccccc23)nc1`: 1.19% (inactive); `O=C(CN(C(=O)CSc1nc2ccccc2o1)c1ccccc1)NC1CCCCC1`: -0.41% (inactive).
Turning to `CNc1c(C(=O)O)ccc2c1C(=O)c1ccccc1C2=O`, the inhibition was 9.33% (inactive).
For `COc1ccc2c(c1O)C(=O)c1ccccc1C2=O`, the inhibition was -7.89% (inactive).
Consider `CCc1nc(SCC(=O)Nc2ccnc3ccccc23)n[nH]1`, for which the inhibition was -7.48% (inactive).
As for `Cc1cc(=O)oc2cc(Oc3ccc([N+](=O)[O-])cc3[N+](=O)[O-])ccc12`, the figure is 50.5% (inactive); as for `Cc1c(C)c2ccc(Oc3ccc([N+](=O)[O-])cc3C(F)(F)F)c(C)c2oc1=O`, 7.78% (inactive); as for `CN(c1ccccc1)S(=O)(=O)c1ccc(C(=O)OCC(=O)NC(N)=O)cc1`, 1% (inactive).
As for `COc1ccc(-c2c(C(=O)O)c(C(=O)O)c3n2CCC3)cc1`, the figure is 0.3% (inactive); as for `Cc1ccc(CSc2ncn(-c3ccccc3)n2)cc1`, -2.76% (inactive).
As for `CC(C)(C)c1ccc(NC(=O)CCNC(=O)c2ccco2)cc1`, the inhibition is 1.96% (inactive).
Consider `Cc1cc(C)c(S(=O)(=O)Nc2ccc(Cl)cn2)c(C)c1`, for which the inhibition is 2.9% (inactive).
In the case of `CCN(CC(=O)Nc1ccccc1OC)C(=O)CCOc1ccc(C(C)(C)C)cc1`, the inhibition was -2.92% (inactive).
Next, `O=[N+]([O-])c1cc(S(=O)(=O)N2CCCCC2)ccc1NCCN1CCOCC1`: -0.42% (inactive); `CCC(=O)Nc1cccc(-c2ccc(N3CCCCC3)nn2)c1`: 2.67% (inactive).
As for `O=C(Nc1cccc(-c2ccc(N3CCCCC3)nn2)c1)C(F)(F)F`, the inhibition is 5.09% (inactive).
As for `COc1cccc(C(=O)/C=C/Nc2ccc(S(=O)(=O)Nc3nc(C)cc(C)n3)cc2)c1`, the inhibition was 1.1% (inactive).
Next, `FC(F)(F)c1cc(CCN2C(=S)NC[C@@H]2c2ccccc2)cc(C(F)(F)F)c1`: -1.12% (inactive).
As to `O=C1NC[C@H](c2ccccc2)N(CCc2cc(C(F)(F)F)cc(C(F)(F)F)c2)C1=O`, the inhibition was 2.8% (inactive).
Next, `CN(C)S(=O)(=O)c1cccc(NC(=O)c2ccc(OC(F)(F)F)cc2)c1`: 5.44% (inactive); `O=C(O)C1=C[C@H](c2coc3ccccc3c2=O)C[C@H](OCCCCO)O1`: -1.88% (inactive).
As for `CCOC(=O)N1CCN(C(=O)/C(=C/c2ccc(OC)cc2)NC(=O)c2ccccc2)CC1`, the figure is 1.93% (inactive); as for `Cc1cc(Cl)ccc1NC(=O)CN1CCC(C(O)(c2ccccc2)c2ccccc2)CC1`, 46% (inactive).
As for `O=C(CN1CCC(C(O)(c2ccccc2)c2ccccc2)CC1)Nc1cc(Cl)ccc1Cl`, the figure is 54.5% (inactive).
For `COCCCNC(=O)c1ccc(-c2csc(C)n2)cc1`, the inhibition is 2.89% (inactive).
Consider `Cc1ccc(NC(=O)CN2CCOCC2)cc1S(=O)(=O)N1CCCCC1`, for which the inhibition is -0.79% (inactive).
Take `COCCN(C(=O)COC(=O)CCc1ccc(OC)cc1)c1c(N)n(Cc2ccccc2)c(=O)[nH]c1=O`: the inhibition was -4.28% (inactive).
As for `CCCNC(=O)c1ccc2c(=O)n(Cc3ccco3)c(=S)[nH]c2c1`, the figure is 4.3% (inactive).
For `Cc1ncoc1C(=O)N1CCCC(C(=O)c2ccc(-c3ccccc3)c(F)c2)C1` (configuration not stated), the inhibition was 10.4% (inactive).
Next, `COc1ccc2cc(C(=O)C3CCCN(C(=O)c4cncs4)C3)ccc2c1` (configuration not stated): 0.43% (inactive); `Cc1ccc(NC(=O)NCc2ccncc2)cc1Cl`: 4.38% (inactive).

(Values after PubChem BioAssay AID449762 (Southern Research Specialized Biocontainment Screening …, 2010).)
